Source: PubChem BioAssay (National Center for Advancing Translational Sciences (NCATS))
Epigenetic mod: epigenetic GFP locus derepression in mouse cells | AID 597 | 0.09% of 68,000 active | mouse C127i GFP locus derepression, cytometry, 30 h | Potency, µM (titrated, usually from 46.1 µM)
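Read-out is the number of GFP-positive cells, scored as fluorescent objects 20 to 120 um wide, reflecting derepression of a silenced CMV-GFP reporter in murine C127i cells after 30 h compound exposure at 37 C.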
HBB splicing: alters splicing of the hemoglobin beta chain | AID 925 | 0.06% of 65,000 active | Potency, µM (doses to about 46.1 µM), usual class: activators | HBB splicing reporter cell assay, activation; EGFP reporter with mutant IVS2-654 intron; response scale: normalised to 500 nM splice-correcting PNA
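Compounds were applied for 2 days to HeLa EGFP-654 cells, 500/well in Optimem with 2% FCS. The reporter's EGFP is disrupted by mis-splicing of beta-globin intron IVS2-654. Readout: summed well GFP fluorescence from 488 nm laser scanning; reference was 500 nM antisense […] 654 PNA.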
UbGFP stabilizer: inhibits proteasome, raising ubiquitin-GFP reporter fluorescence | Ubiquitin-GFP reporter cells, proteasome inhibition, GFP fluorescence; response scale: untreated = 0%, 10 µM MG-132 = 100% | 67,000 tested, under 10 active | Potency, µM (series often up to 45.9 µM), most hits filed as activators | AID 526; active = well fitted activation curve with a large enough effect, not every such curve was filed as active; inconclusive = small, poorly fitted or top-dose-only effect, or another doubt; inactive = no such curve, though single readings can be large or run the other way
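GFP accumulation read-out: laser plate cytometry counting ubiquitin(G76V)-GFP-expressing U2OS cells after 4 hr compound exposure at 37 °C. Titrations spanned 46 uM to 2.9 nM; 0% = basal, 100% = 10 uM MG-132; concentration-response curves fitted.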
Numbers stand for hits; ! = not active in a repeat; [ ] = another dose, or the depositor's remark. Only some compounds are listed: those with a hit (about 0.12% of all), similar ones and a draw of the others. Unless noted, calls come from the whole dose curve; as a rule, active = well fitted curve in the direction sought with a large enough effect; inconclusive = small, poorly fitted or top-dose-only effect, or another doubt; inactive = no such curve, though single readings can be large; an effect the other way counts as inactive or inconclusive.

Results for Nc1cccc2c(N)cccc12 ?
HBB splicing: inactive

What do the screens show for `S=C(S)N1CCCC1`?
Epigenetic mod: 0.63µM; HBB splicing: inactive; UbGFP stabilizer: inactive

How did O=C1[C@@H]2C=CC=CC2=NC(=S)N1CCN1CCC(=C(c2ccc(F)cc2)c2ccc(F)cc2)CC1 do in these assays?
Epigenetic mod: inactive; HBB splicing: inactive; UbGFP stabilizer: inactive

What do the screens show for `C/C(=C\COc1cc(=O)[nH]c2ccccc12)CC[C@@H](O)C(C)(C)O`?
Epigenetic mod: inactive[9.22 µM]; UbGFP stabilizer: inactive

Results for OC[C@@H]1O[C@@H](n2cnc3c(NCCc4ccccc4)ncnc32)[C@@H](O)[C@H]1O ?
Epigenetic mod: inactive; HBB splicing: inactive; UbGFP stabilizer: inactive

How did Oc1c(CN2CCc3ccccc3C2)cc(Cl)c2cccnc12 do in these assays?
HBB splicing: inactive; UbGFP stabilizer: inactive

What do the screens show for `COc1ccccc1OC1=NS(=O)(=O)c2ccccc21`?
Epigenetic mod: inactive; UbGFP stabilizer: inactive

Results for Oc1c(CN2CCCCC2)cc(Br)c2cccnc12 ?
Epigenetic mod: 3.2µM; HBB splicing: inactive; UbGFP stabilizer: inactive

How did O=C(CSc1cccc2cccnc12)N1CCCC1 do in these assays?
Epigenetic mod: 0.63µM; HBB splicing: inactive; UbGFP stabilizer: inactive

What do the screens show for `CC(C)c1ccc2c(c1)CC[C@@H]1[C@@](C)(CN)CCC[C@@]21C`?
Epigenetic mod: inactive[9.22 µM]; UbGFP stabilizer: inactive

How did O=S(c1ccccc1)c1ccc2nnnn2n1 (stereo not given) do in these assays?
Epigenetic mod: inactive; UbGFP stabilizer: inactive

Results for CCN(CC)C(=S)SSC(=S)N(CC)CC ?
Epigenetic mod: 1µM!; HBB splicing: inactive; UbGFP stabilizer: inactive

How did Cc1ccc(C[C@H](Cc2nc3ccccc3[nH]2)c2nc3ccccc3[nH]2)cc1 do in these assays?
Epigenetic mod: inactive[9.22 µM]; UbGFP stabilizer: inactive

Results for Nc1ncnc2nc[nH]c12.Nc1ncnc2nc[nH]c12.[Cl][Pt]([Cl])([Cl])[Cl] ?
Epigenetic mod: inactive[9.22 µM]; HBB splicing: inactive[9.22 µM]; UbGFP stabilizer: inactive[9.17 µM]

Results for O=C(N1CCCCC1)N1CCCN(C(=O)N2CCCCC2)CC1 ?
Epigenetic mod: inactive; HBB splicing: inactive; UbGFP stabilizer: inactive

How did Oc1ccc(CN2CCN(Cc3ccccc3)CC2)c2cccnc12 do in these assays?
Epigenetic mod: inconclusive; UbGFP stabilizer: inactive

Results for CN1CCN(Cc2cc(COCc3ccccc3)c3cccnc3c2O)CC1 ?
Epigenetic mod: 6.3µM; HBB splicing: inactive; UbGFP stabilizer: inactive

What do the screens show for `O=C(O)CCC/C=C\C[C@H]1[C@@H](/C=C\[C@@H](O)C2Cc3ccccc3C2)[C@H](F)C[C@H]1O`?
Epigenetic mod: inactive; HBB splicing: inactive; UbGFP stabilizer: inactive

What do the screens show for `O=S(=O)(Nc1cccnc1)c1cccc2cccnc12`?
HBB splicing: inactive; UbGFP stabilizer: inactive

What do the screens show for `NS(=O)(=O)c1ccc(N=Nc2nc3[nH]cnc(=S)c3[nH]2)cc1`?
Epigenetic mod: inactive[9.22 µM]; HBB splicing: 4µM; UbGFP stabilizer: inactive[9.17 µM]

What do the screens show for `CCN(CC)c1cccc(OC2=NS(=O)(=O)c3ccccc32)c1`?
Epigenetic mod: 3.2µM; HBB splicing: inactive; UbGFP stabilizer: inactive

What do the screens show for `C[C@H]1[C@H](C)CC[C@@]2(C(=O)O)CC[C@]3(C)C(=CC[C@@H]4[C@@]5(C)CC[C@H](O)C(C)(C)[C@@H]5CC[C@@]43C)[C@@H]12`?
Epigenetic mod: inactive[9.22 µM]; UbGFP stabilizer: inactive

What do the screens show for `CC[C@@H]1CN2CCc3cc(OC)c(OC)cc3[C@H]2C[C@@H]1C[C@@H]1NCCc2cc(OC)c(OC)cc21`?
Epigenetic mod: inactive; HBB splicing: inactive; UbGFP stabilizer: inactive

How did CC1=C(/C=C/C(C)=C/C=C/C(C)=C/C(=O)O)C(C)(C)CCC1 do in these assays?
Epigenetic mod: 10µM

What do the screens show for `Cc1c(=O)n(OCc2ccccc2F)c2ccccc2[n+]1[O-]`?
Epigenetic mod: 13µM; HBB splicing: 20µM; UbGFP stabilizer: inactive

How did Cc1ccc(NC(=O)CSCC(N)=O)cc1C do in these assays?
Epigenetic mod: 16µM; HBB splicing: inactive; UbGFP stabilizer: inactive

How did Nc1nc(N)nc(CCCCc2nc(N)nc(N)n2)n1 do in these assays?
Epigenetic mod: inactive[9.22 µM]; HBB splicing: inactive[9.22 µM]; UbGFP stabilizer: inactive[9.17 µM]

What do the screens show for `NS(=O)(=O)c1ccc(N=Nc2nc3[nH]c(=O)[nH]c(=O)c3[nH]2)cc1`?
Epigenetic mod: inactive[9.22 µM]; HBB splicing: inactive[9.22 µM]; UbGFP stabilizer: inactive[9.17 µM]

Results for Nc1ccc2c3c(cccc13)CC2 ?
Epigenetic mod: 13µM

Results for Cc1ccc(NC(=O)Cn2cccc2)cc1C ?
Epigenetic mod: inactive; HBB splicing: inactive; UbGFP stabilizer: inactive

What do the screens show for `COc1ccc(-c2c(=O)n(OCc3ccccn3)c3ccccc3[n+]2[O-])cc1OC`?
Epigenetic mod: inactive; HBB splicing: inactive; UbGFP stabilizer: inactive

What do the screens show for `C#C[C@@]1(O)CC[C@H]2[C@H]3CCC4=Cc5oncc5C[C@]4(C)[C@@H]3CC[C@@]21C`?
Epigenetic mod: inactive; HBB splicing: inactive; UbGFP stabilizer: inactive

How did CN(C)C(=O)CSc1cccc2cccnc12 do in these assays?
Epigenetic mod: inconclusive; HBB splicing: inactive; UbGFP stabilizer: inactive

How did COC(=O)[C@@H](NC(=O)c1cc(-c2ccccc2)nc2ccccc12)c1ccccc1 do in these assays?
Epigenetic mod: inactive; HBB splicing: inactive; UbGFP stabilizer: inactive
